In the supplement of paper PMC8540655:
Unmarked numbers belong to inactive results.

Test system: Aedes aegypti larvae
Assay: larval motility relative to same well at 0 h (fraction); higher = more motile (less active compound), active = 0.4 or less
Conditions: 10 µM
In short: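 Compounds at 10 µM (1% v/v DMSO) were applied to about 10 Aedes aegypti larvae per well in 100 µL, with every plate including solvent and larvicide control wells. Motility movies were taken with INVAPP at 0, 2 and 24 h, and results are medians of three independent larval batches. Relative motility is each well's score expressed as a fraction of its own first score.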

| Structure (SMILES) | larval motility (2 h) | larval motility (24 h) |
| --- | --- | --- |
| Cc1cc(NS(=O)(=O)c2ccc(-c3ccc(F)cc3F)cc2)no1 | 0.769 | 0.77 |
| O=C(NN1C(=O)[C@@H]2C3C=CC([C@H]4C[C@@H]34)[C@@H]2C1=O)c1ccc(C(F)(F)F)cc1 | 0.844 | 0.599 |
| CCNC(=O)Nc1cc2c(-c3ccnc(C)c3)ccc(CNC(=O)OC)c2cn1 | 0.695 | 0.931 |
| CC(C)(C)NC(=O)[C@@H]1C[C@@H]2CCCC[C@@H]2CN1C[C@@H](O)[C@H](Cc1ccccc1)NC(=O)[C@H](CC(N)=O)NC(=O)c1ccc2ccccc2n1 | 1.43 | 1.49 |
| Cc1c(CN(C)C(=O)/C=C/c2cnc3c(c2)C(C)(C)C(=O)N3)oc2ccccc12 | 1.24 | 1.15 |
| CCCc1ccc(-c2cc3cn([C@H]4C[C@H](O)[C@@H](CO)O4)c(=O)nc3o2)cc1 | 0.729 | 0.902 |
| CN(C)[C@@H]1C(=O)C(C(N)=O)=C(O)[C@@]2(O)C(=O)C3=C(O)c4c(O)c(NC(=O)CN5CCCC5)cc(F)c4C[C@H]3C[C@@H]12 | 0.841 | 1.78 |
| COC1CC2CCC(C)C(O)(O2)C(=O)C(=O)N2CCCCC2C(=O)OC(C(C)CC2CCC(OCCO)C(OC)C2)CC(=O)C(C)/C=C(\C)C(O)C(OC)C(=O)C(C)CC(C)/C=C/C=C/C=C/1C (stereo not drawn) | 0.921 | 1.02 |
| c1cc(CN2CCCNCCNCCCNCC2)ccc1CN1CCCNCCNCCCNCC1 | 0.964 | 0.915 |
| O=P(O)(O)C(CCCc1cccc(Oc2ccccc2)c1)S(=O)(=O)O (stereo not drawn) | 0.663 | 0.88 |
| Nc1ccc(-c2nc3cc(C(F)(F)F)ccc3n2C23CC4CC(CC(C4)C2)C3)cc1 | 1.1 | 1.22 |
| COc1ccc2c(c1OC)C(=O)OC2C1c2c(cc3c(c2OC)OCO3)CCN1C (stereo not drawn) | 0.987 | 0.828 |
| Cc1c(F)cccc1NC(=O)Nc1ccc(Cl)c(S(=O)(=O)[C@H]2CCCNC2)c1O | 0.645 | 0.669 |
| CCc1cc(O)c(Oc2cccnc2N)cc1F | 1.72 | 1.42 |
| CN1c2ccc(Cl)cc2N(c2ccccc2)C(=O)c2cn(Cc3ccc(CN4CCOCC4)cc3)nc21 | 0.674 | 0.985 |
| CCO/N=C/c1ccc(OCCCCN2CCN(c3ccncc3)C2=O)cc1 | 1.36 | 1.3 |
| Nc1cc(N)c2nc(-c3ccccc3)c(Nc3ccc(F)cc3)nc2c1 | 0.877 | 0.892 |
| O=C(Nc1ccc(F)cc1)c1nn(-c2ccccc2)c(=O)cc1Cl | 1.14 | 0.91 |
| N#Cc1cc([N+](=O)[O-])ccc1Oc1ccccc1Cl | 1.05 | 1.15 |
| Cc1cc(CCCOc2c(C)cc(-c3noc(C(F)(F)F)n3)cc2C)on1 | 1.46 | 0.903 |
| CC#C[C@]1(O)CC[C@H]2[C@@H]3CCC4=CC(=O)CCC4=C3[C@@H](c3ccc(N(C)C)cc3)C[C@@]21C | 0.693 | 0.826 |
| CCc1nc2ccccn2c1C(=O)NCc1ccccc1 | 1.39 | 0.997 |
| NC(=O)c1cnccn1 | 0.745 | 1 |
| O=c1cc(NCCCN[C@@H]2CCOc3c(Br)cc(Br)cc32)[nH]c2ccsc12 | 0.659 | 1.28 |
| O[C@@](Cn1cnnn1)(c1ccc(F)cc1F)C(F)(F)c1ccc(-c2ccc(OCC(F)(F)F)cc2)cn1 | 0.718 | 0.564 |
| CCOC(=O)N1CCN(c2ccc(Cl)cc2)CC1 | 1.05 | 1.36 |
| CCOCc1nc2c(N)nc3ccccc3c2n1CC(C)(C)O | 1.09 | 0.906 |
| CCc1nc(N)nc(N)c1C#CC(C)c1cc(OC)cc(-c2ccncc2)c1 (stereo not drawn) | 0.87 | 0.417 |
| NCCCc1ccccc1C(=O)Nc1ncc([N+](=O)O)s1 | 0.869 | 0.646 |
